Compounds with a hit are over-represented: about 7.8% of the library has one in this group of screens.
MITF inhib = inhibitors of MITF. inhibition, % (test concentration not listed). TRPM1 promoter luciferase, luminescence, 24 h. AID 2240. actives 0.28% (n = 37,000); in the data active means inhibition above about 85%; inconclusive means no clear call, values can overlap the other calls; inactive means below about 68%;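 further: human melanocyte line stably carrying TRPM1 promoter luciferase reporter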
Shh pathway inh = blocks Sonic Hedgehog signaling; Shh-LIGHT2 Gli-luciferase reporter, 30 h; inhibition, % (no concentration beside the values); actives 2.1% (n = 22,000); AID 2313;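 active means mean inhibition across valid replicates above about 65%, limit read from the data; inconclusive means mean under the limit, yet half or more replicates past it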;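 further: pathway switched on by Shh-conditioned medium diluted 1 in 25 in low serum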
NOMO-1 viab = STK33 inhibitor candidate reducing NOMO-1 cell viability; NOMO-1 AML viability, CellTiter-Glo luminescence, 72 h; inhibition, % (concentration not given with the values); actives 7.5% (n = 37,000); AID 2330; in the data active means inhibition above about 80%; inconclusive means no clear call, values can overlap the other calls
Hits are given with their value; – = inactive; ? = inconclusive; · = no result given.

SMILES | MITF inhib | Shh pathway inh | NOMO-1 viab
O=C(O)CCC(=O)Nc1cccc(C(F)(F)F)c1 | – | · | –
C[C@H](CO)N1C[C@H](C)[C@H](CN(C)Cc2ccc(Oc3ccccc3)cc2)Oc2ccc(NC(=O)Nc3cccc4ccccc34)cc2C1=O | – | · | 113
Cc1ccc(NC(=S)C(C#N)C(N)=O)cc1Cl (configuration not stated) | – | – | 108
CC(=O)O[C@@H]1CC2C(C)(C)C(=O)C=C[C@]2(C)C2CC[C@@]3(C)[C@H](c4ccoc4)OC(=O)[C@H]4O[C@]43[C@@]21C (some centres not stated) | – | – | –
CC(C)NC(=O)N(C)C[C@H]1Oc2ccc(NC(=O)Nc3ccc(C(F)(F)F)cc3)cc2CC(=O)N([C@@H](C)CO)C[C@H]1C | – | – | 114
COc1ccc(CN(C)C[C@H]2Oc3ccc(NC(=O)Nc4cccc5ccccc45)cc3C(=O)N([C@H](C)CO)C[C@H]2C)cc1 | – | – | –
COc1ccc(NC(=O)Nc2cccc3c2O[C@@H](CN(C)Cc2ccc(Oc4ccccc4)cc2)[C@@H](C)CN([C@@H](C)CO)C3=O)cc1 | – | – | –
C[C@H]1CN([C@@H](C)CO)C(=O)c2cccc(NS(=O)(=O)c3ccc(Cl)cc3)c2O[C@H]1CN(C)Cc1ccc(Oc2ccccc2)cc1 | – | – | ?
C[C@H]1CN([C@@H](C)CO)C(=O)Cc2cc(NC(=O)c3ccncc3)ccc2O[C@H]1CN(C)Cc1ccc2c(c1)OCO2 | – | – | –
C[C@@H]1CN([C@@H](C)CO)C(=O)Cc2cc(NC(=O)Nc3ccc(C(F)(F)F)cc3)ccc2O[C@@H]1CN(C)C | – | – | –
Cc1noc(C)c1S(=O)(=O)Nc1ccc2c(c1)CC(=O)N([C@@H](C)CO)C[C@H](C)[C@H](CN(C)C(=O)Nc1ccc(C(F)(F)F)cc1)O2 | – | 65.6 | –
C[C@@H]1CN([C@@H](C)CO)C(=O)c2cccc(NC(=O)Nc3ccc(F)cc3)c2O[C@H]1CN(C)S(=O)(=O)c1ccc(Cl)cc1 | – | – | –
CCn1c2ccccc2n2c(SCCC(=O)O)nnc12 | – | · | –
C[C@@H]1CN([C@H](C)CO)C(=O)c2cccc(NC(=O)C3CC3)c2O[C@@H]1CN(C)Cc1ccncc1 | – | – | –
O=C(CSc1nc2ccc(N3C(=O)c4ccccc4C3=O)cc2s1)c1ccccc1 | – | – | –
COc1ccc(CN(C)C[C@@H]2Oc3c(NC(=O)Nc4ccc(C(F)(F)F)cc4)cccc3C(=O)N([C@H](C)CO)C[C@@H]2C)cc1 | – | – | 90
C[C@@H]1CCCCO[C@H](CN(C)S(=O)(=O)c2cccs2)[C@@H](C)CN([C@H](C)CO)C(=O)c2cc(NS(=O)(=O)c3ccc(F)cc3)ccc2O1 | – | – | –
O=C(O)Cc1cncc(Br)c1 | – | – | –
CCOC(=O)c1ccccc1NC(=O)C(C)Oc1ccc2c(C)cc(=O)oc2c1 (configuration not stated) | – | · | 103.8
C[C@@H]1CN([C@H](C)CO)C(=O)c2cc(NC(=O)Nc3cccc4ccccc34)ccc2O[C@@H]1CN(C)Cc1ccc(Oc2ccccc2)cc1 | – | – | 89
Cc1sc2ncn(CC(=O)Nc3cc(C(F)(F)F)ccc3Cl)c(=O)c2c1-c1ccccc1 | – | · | –
COC(=O)CCS(=O)(=O)c1cccc2c(S(=O)(=O)CCC(=O)OC)cccc12 | – | – | 124
COc1ccc(NC(=O)Nc2ccc3c(c2)C(=O)N([C@H](C)CO)C[C@H](C)[C@@H](CN(C)Cc2ccc(Cl)c(Cl)c2)O3)cc1 | – | – | –
C=C1C(=O)O[C@H]2C1CCC(C)=C1C(=O)C=C(C)[C@@H]12 (some centres not stated) | – | – | 115
CCN(CC)c1c(C#N)c(SCC(=O)c2cccs2)cc2c1CCCC2 | – | 81 | –
SMILES | MITF inhib | Shh pathway inh | NOMO-1 viab
COc1ccc(NC(=O)Nc2cccc3c2O[C@H](CN(C)Cc2ccc(Oc4ccccc4)cc2)[C@H](C)CN([C@H](C)CO)C3=O)cc1 | – | – | –
Nc1cccc(-c2nc3ccccc3o2)c1 | – | – | –
C[C@@H]1CCCCO[C@@H](CN(C)C(=O)Nc2ccc3c(c2)OCO3)[C@@H](C)CN([C@H](C)CO)C(=O)c2cc(NC(=O)Nc3ccc4c(c3)OCO4)ccc2O1 | – | – | –
CC(Oc1ccccc1-c1ccccc1)c1n[nH]c(=S)n1-c1ccccc1 (configuration not stated) | – | 69 | –
COc1ccc(S(=O)(=O)Nc2ccc3c(c2)C(=O)N([C@H](C)CO)C[C@@H](C)[C@@H](CN(C)S(=O)(=O)c2ccc(F)cc2)O3)cc1 | – | · | –
C[C@@H]1CN([C@@H](C)CO)C(=O)c2cc(NS(=O)(=O)c3ccc(F)cc3)ccc2O[C@@H]1CN(C)CC1CCCCC1 | – | – | –
C[C@H](CO)N1C[C@H](C)[C@@H](CN(C)S(=O)(=O)c2ccc(F)cc2)Oc2c(NC(=O)NC3CCCCC3)cccc2C1=O | – | – | –
Cc1cccc(C2Sc3ccccc3N=C3c4ccccc4C(=O)C32)c1 (configuration not stated) | – | – | 104
C[C@@H]1CN([C@@H](C)CO)C(=O)c2cccc(NC(=O)Nc3ccc(C(F)(F)F)cc3)c2O[C@H]1CN(C)Cc1ccc(Oc2ccccc2)cc1 | – | – | ?
C[C@H](CO)N1C[C@H](C)[C@@H](CN(C)Cc2ccc(Oc3ccccc3)cc2)Oc2ccc(NC(=O)Nc3cccc4ccccc34)cc2C1=O | – | – | 104
CCOC(OCC)P(=O)(O)CCCNCc1ccc(Cl)c(Cl)c1 | 88 | – | –
C[C@H](CO)N1C[C@H](C)[C@@H](CN(C)S(=O)(=O)c2ccc(F)cc2)Oc2ccc(NS(=O)(=O)c3cccs3)cc2C1=O | – | – | –
O=C(NC(=O)c1cn2cc(C(F)(F)F)cc(Cl)c2n1)Nc1ccc(Cl)cc1 | – | – | –
Cc1ccc(S(=O)(=O)N(C)C[C@@H]2OCCCC[C@@H](C)Oc3ccc(NS(=O)(=O)c4ccc(Cl)cc4)cc3C(=O)N([C@H](C)CO)C[C@@H]2C)cc1 | – | · | –
Cc1ccc(S(=O)(=O)CCSc2sc(C#N)c3c2C(=O)CC(C)(C)C3)cc1 | – | 66 | 94
C[C@@H]1CN([C@H](C)CO)C(=O)Cc2cc(NS(=O)(=O)c3ccc(F)cc3)ccc2O[C@@H]1CN(C)CC1CC1 | – | · | –
Cc1noc(C)c1S(=O)(=O)Nc1ccc2c(c1)CC(=O)N([C@H](C)CO)C[C@@H](C)[C@H](CN(C)Cc1ccc(-c3ccccc3)cc1)O2 | – | – | –
Cc1ccc(S(=O)(=O)N(C)CC(=O)Nc2ccccc2-c2ccccc2)cc1 | – | · | –
CC/C=C\C[C@@H]1C(=O)C=C[C@@H]1CCCCCCCC(=O)O | – | – | 116.8
O=C(O)CCS(=O)(=O)c1cccc2cccnc12 | – | · | –
COc1ccc(S(=O)(=O)Nc2ccc3c(c2)CC(=O)N([C@@H](C)CO)C[C@H](C)[C@@H](CN(C)Cc2ccc(Oc4ccccc4)cc2)O3)cc1 | – | – | –
Cc1cc(C(=O)Nc2cccc3c2O[C@@H](CN(C)S(=O)(=O)c2cn(C)cn2)[C@@H](C)CN([C@H](C)CO)C3=O)n(C)n1 | – | – | –
Cc1ccc(S(=O)(=O)Nc2ccc3c(c2)CC(=O)N([C@H](C)CO)C[C@@H](C)[C@@H](CN(C)Cc2ccc(-c4ccccc4)cc2)O3)cc1 | – | – | –
